Compound activity: PubChem, National Center for Advancing Translational Sciences (NCATS)
JMJD2A Tudor inh – qHTS Assay for Inhibitors of JMJD2A-Tudor Domain. Potency, µM (top dose mostly 114 µM), inactives show top-dose activity change, negative = inhibition, actives largely listed as inhibitors. AlphaScreen JMJD2A-Tudor / H3K4me3 peptide binding. 390,000 compounds, 4.4% hits; further: on the % scale 0 is the no-effect control and ±100 the full control effect; nearly all actives have a fitted effect of over 50% in size
BAZ2B block – qHTS Assay for Inhibitors of BAZ2B | Bromodomain adjacent to zinc finger domain protein 2B (Homo sapiens), Q9UIF8 | AlphaScreen BAZ2B-H3K14Ac peptide displacement | Potency, µM (doses to about 114 µM), for the others: at the top dose activity change, negative = inhibition, usual class: inhibitors | 360,000 compounds, 4.4% hits | AID 504333, 2011; further: on the % scale 0 is the no-effect control and ±100 the full control effect; nearly all actives have a fitted effect of over 60% in size
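In this displacement format the biotinylated H3(5-23) peptide acetylated at Lys14 serves as ligand at 50 nM, with BAZ2B at 50 nM in PBS pH 7.4 containing 0.01% Tween-20. Donor and acceptor beads are 10 ug/mL final.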
GLS inhibitor – qHTS for Inhibitors of Glutaminase (GLS); Glutaminase kidney isoform, mitochondrial (Homo sapiens), O94925; GLS enzymatic activity, qHTS titration; Potency, µM (doses to about 45.5 µM), for the others: top-dose activity change, negative = inhibition, hits mostly inhibitors; 410,000 compounds, 0.21% hits; further: on the % scale 0 is the no-effect control and ±100 the full control effect
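Two-point fluorescence kinetic (t0, 30 min RT) for hKGA; glutamate detected via glutamate oxidase–HRP–Amplex Red. Substrate: 1 mM L-glutamine solution; buffer 45 mM KH2PO4, pH 8.2.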
HP1b chromo inh – HTS for Inhibitors of HP1-beta Chromodomain Interactions with Methylated Histone Tails | AlphaScreen HP1-beta / biotin-H3K9me3 peptide binding | Potency, µM (doses to about 114 µM), inactives show at the top dose activity change, negative = inhibition, most hits filed as inhibitors | 390,000 compounds, 0.56% hits; further: nearly all actives have a fitted effect of over 70% in size
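AlphaScreen: HP1-beta (50 nM) preformed 30 min with biotin-H3(1-18)K9me3 peptide (50 nM) in PBS pH 7.4, 0.01% Tween-20. Compound added for 30 min at RT, then streptavidin donor/nickel chelate acceptor beads (10 ug/mL) for 30 min.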
G9a inh – qHTS Assay for Inhibitors of Histone Lysine Methyltransferase G9a; Histone-lysine N-methyltransferase EHMT2 (Homo sapiens), Q96KQ7; G9a H3K9 monomethylation, AlphaScreen, 2 h; Potency, µM (top dose mostly 102 µM), for the others: top-dose activity, negative = inhibition, usual class: inhibitors; 350,000 compounds, 8.8% hits; AID 504332, 2011; further: on the % scale 0 is the no-effect control and ±100 the full control effect; nearly all actives have a fitted effect of over 75% in size
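Chemiluminescent proximity detection of H3K9 monomethylation, read after 10 min bead incubation in the dark. Reaction: 20 nM G9a, 500 nM biotin-H3K9 peptide, 20 uM SAM cofactor, 2 h, room temperature, following 15 min enzyme-compound preincubation.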
* hit, by the source's call; ? = inconclusive; . = not tested or not shown; [ ] = remark or other dose. Compounds with a hit are over-represented: about 10% of the library has one in this group of screens. The call rests on the fitted dose curve; in most records, active means well fitted curve in the direction sought with a large enough effect; inconclusive means small, poorly fitted or top-dose-only effect, or another doubt; inactive means no such curve, though single readings can be large; an effect the other way counts as inactive or inconclusive. Potency means the concentration at half of the fitted maximal effect.

SMILES | JMJD2A Tudor inh | BAZ2B block | GLS inhibitor | HP1b chromo inh | G9a inh
COc1ccc(OC)c(NC(=O)c2cc3c(=O)n4cccc(C)c4nc3n2C)c1 | 3% | 1% | 0% | 31% | 4%[59 µM]
COC(=O)C1=C(C)OC(N)=C(C#N)C1c1ccc(OC)c(CSc2ccccn2)c1 (stereo not given) | -20%[57.1 µM] | -35% | 4% | 21% | 16µM*
Cc1ccc(N(CC(=O)NCc2ccco2)C(=O)CCC(=O)Nc2ccccn2)c(C)c1 | -14% | -14% | -4% | 11% | 22µM*
CCC(C)[C@H](NC(=O)N1CC(=O)Nc2ccccc21)C(=O)N[C@@H](C(=O)O)c1ccccc1 (stereo not given in full) | -24% | -12% | -1% | 17% | 79µM*
CC1=C(C(=O)OC(C)C)C(c2ccc(Cl)cc2)n2c(sc(=Cc3ccc(OCC(=O)O)cc3)c2=O)=N1 (stereo not given) | . | . | 7.1µM* | . | .
N#Cc1c2c(c(-c3ccccc3Cl)[nH]c1=S)CCCC2 | -21% | -20% | ? | 14% | 10%[12.7 µM]
CC1NC(=O)NC1CCCCCC(=O)Nc1ccc(F)c(Cl)c1 (stereo not given) | ? | 0.79µM* | 0% | 1.1µM* | 1µM*
OCCN(CC#CCC(O)(c1ccccc1)C1CCCC1)CCO (stereo not given) | -9% | -1% | -9% | 9% | 18%[12.7 µM]
O=C(Cc1ccccc1)Nc1nc2ccccc2[nH]1 | -23% | -9% | -1% | 18% | -32%
Cc1ccccc1Oc1nc2c(c(=O)n(C)c(=O)n2C)n1Cc1ccc(Br)cc1 | -8% | -11% | -9% | 32% | -51%[59 µM]
COc1ccc(CC(=O)Nc2nn(C)c3nc4c(C)cccc4cc23)cc1 | 5% | -31% | -5% | 34% | -23%
Cc1ccc2c(c1)=C(c1sc(N(C)c3ccc(O)cc3)nc1O)C(=O)N=2 | -3% | -19% | 4% | 9% | 45µM*
O=C1/C(=C/c2ccncc2)SC(=S)N1N1CCOCC1 | -21% | -33% | ? | -14% | -124%[59 µM]
COc1ccc(CC(=O)NCc2n[nH]c(=S)n2-c2ccc(Br)cc2)cc1 | -18%[11.4 µM] | -22% | ? | -6% | ?
Cc1ccc(-n2cc3c(c2-c2ccccc2Br)c(=O)n(C)c(=O)n3C)cc1N | ? | 50µM* | 2% | -7% | ?
O=C(O)c1cc2c(cc1NC(=O)c1c(F)cccc1F)OCCCO2 | -13% | -13% | 3% | 10% | ?
COc1ccccc1N1CCN(C2CCCN(S(=O)(=O)c3ccc(C)cc3)C2)CC1 (stereo not given) | -31% | -32% | 7% | 6% | 56µM*
O=C1C(=Cc2cccn2-c2ccc(O)cc2)C(=O)c2ccccc21 | -7% | ? | -4% | 28% | .
CCOc1ccc(N(C(=O)c2ccc(OC)cc2)S(=O)(=O)c2ccc3c(c2)n(C)c(=O)n3C)cc1 | ? | ? | -6% | 5% | -40%[59 µM]
COc1ccc(C2C(C(C)=O)=C(C)N=c3s/c(=C\c4ccco4)c(=O)n32)c(OC)c1 (stereo not given) | 32µM* | . | . | ? | 11µM*
CCCN(CCC)S(=O)(=O)c1ccc(C(=O)Nc2ccc(S(=O)(=O)Nc3nnc(CC)s3)cc2)cc1 | -18% | ? | 6% | 46% | -48%[59 µM]
COc1ccc(N/N=C(\C#N)C(=O)NCCc2ccc(OC)c(OC)c2)cc1 | ? | ? | ? | 10% | 22µM*
O=P(O)(O)C(O)(Cn1ccnc1)P(=O)(O)O | . | . | -15% | . | 20%[59 µM]
CCc1ccc(-n2nc(C)c3c(C(=O)Nc4cc(OC)cc(OC)c4)cc(C)nc32)cc1 | -3% | 20%[57.1 µM] | -9% | 23% | -4%[59 µM]
COc1ccc(N2CCN(C(c3cccs3)C(C)NC(=O)C(=O)N3CCCC3)CC2)cc1 (stereo not given) | ? | 40µM* | 45% | -4% | 45µM*
SMILES | JMJD2A Tudor inh | BAZ2B block | GLS inhibitor | HP1b chromo inh | G9a inh
O=C(COC(=O)C1CC(=O)N(c2ccc3c(c2)OCCO3)C1)NC1CCCc2ccccc21 (stereo not given) | -9% | -32% | -4% | 21% | 79µM*
CCN(Cc1cc(=O)[nH]c2ccccc12)C(=O)C(C)C | -7% | -1% | 0% | -2% | 6%
COc1ccc(C(=O)CSc2nnc(CN3CCCCC3)n2-c2ccc(F)cc2)cc1 | -26% | -30% | 0% | 15% | ?
Cc1nc2nc(SCC(=O)O)nn2c(C)c1Cc1ccccc1Cl | 7% | 8% | 3% | 38% | 28µM*
COc1ccc(-c2csc(NCc3ccco3)n2)cc1 | 79µM* | 50µM* | 19% | ? | 40µM*
O=C1C(Br)=Cc2cccc3cccc1c23 | ? | 25µM* | 0% | -37% | ?
Cc1ccc(Nc2nc(-c3c(C)nc4ccccn34)cs2)cc1 | ? | -38% | 20% | 5% | ?
O=[N+]([O-])c1ccc(-c2nc(Nc3cccc(O)c3)c3ccccc3n2)cc1 | -26% | -18% | 3% | 29% | -5%
Cc1ccc(N2CCN(C(=O)c3cccs3)CC2)cc1C | -31% | 50µM* | 4% | 5% | -8%[0.501 µM]
N#CC(c1ccc(Cl)cc1)c1c(Cl)cc(-n2ncc(=O)[nH]c2=O)cc1Cl (stereo not given) | . | . | 3% | . | ?
O=C(O)CSc1nc2ccc(NC(=O)COc3ccc(Cl)cc3)cc2s1 | ? | 71µM* | -14% | 29% | -42%[59 µM]
Cc1ccccc1Cn1cc(NC(=O)c2cc(-c3ccc(Cl)cc3)on2)cn1 | -18% | 3% | -6% | 43% | 2%[59 µM]
Cc1ccc2nc(SCC(=O)Nc3cc([N+](=O)[O-])ccc3F)[nH]c2c1 | -15% | ? | -2% | 24% | 25µM*
N#CCCN(CCCN1CCOCC1)CN1C(=O)c2ccccc2C1=O | . | . | -5% | . | .
COc1cc(C2NC(=O)C(C#N)=C(S)N2c2ccc(C)cc2)ccc1OC(C)C (stereo not given) | -16% | -35% | 28% | 24% | ?
c1coc(-c2nc3cc4ccccc4cc3nc2-c2ccco2)c1 | 7.9µM* | . | . | 7.9µM* | .
